The values that follow come from PubChem BioAssay AID686978 (National Center for Advancing Translational Sciences (NCATS), 2013).

Where “and” joins values, the source holds several entries; their conditions need not be identical. Identical values can stand only once. Among all 420,000 compounds or so, about 64,000 (15%) were called active. Another 27% or so got no clear call; they are omitted. Calls follow the shape of the dose curve; as a rule, active = well fitted inhibition curve with a large enough effect; inconclusive = small, poorly fitted or top-dose-only effect; inactive = flat fitted curve, though single readings scatter. These entries were drawn from the full list. Entries that show only a call come without a potency. A structure can be active in one record and inactive in another.
Potency is read from the fitted curve at half-maximal effect.

This assay can be described thus: qHTS for Inhibitors of human tyrosyl-DNA phosphodiesterase 1 (TDP1): qHTS in cells in absence of CPT. Also: nearly all actives have a fitted effect of over 55% in size. Conditions: DT40 Tdp1-/- hTDP1 cells, no CPT, ATP luminescence, 48 h; activity change, negative = growth inhibition: at 46.2 µM (top of the series). The gist of the method: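 Chicken DT40 Tdp1-/- cells stably complemented with human TDP1 were seeded at 400 cells/well with DMSO in place of 20 nM camptothecin. After compound pinning, cells grew at least 48 hr at 37 °C; viability read by CellTiter-Glo luminescence.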
On the technique in general: In qHTS, concentration-response curves come from the screen itself.
Consider `CCCCN1C(=O)CC(N2CCOCC2)C1=O` (centres undefined), for which the Potency result is “inactive”. Then `O=C(NCCc1ccc(Cl)cc1)C1CCCN1C(=O)NCc1ccccc1` (centres undefined), with “inactive”; and `O=C1CC(c2ccc(F)cc2F)c2cc3c(cc2N1)OCO3` (centres undefined), with “inactive”; and `Cc1cccc(-n2cc(CN3CCN(C(=O)c4ncn[nH]4)CC3)c(-c3cccc(F)c3)n2)c1`, with “inactive”. Then `Cc1ccc(S(=O)(=O)c2cn(Cc3ccccc3)c3cc(N4CCCC4)c(F)cc3c2=O)c(C)c1`, with 9.2 µM (active); and `O=C(O)c1ccccc1NC(=O)c1ccccc1-c1ccccc1C(=O)O`, with “inactive”. Then `COc1ccc2[nH]c(C(=O)N3CCN(C)CC3)c(C)c2c1`, with “inactive”. For the compound `COc1ccc(N)cc1NC(=O)CN1CCOCC1`, the Potency result is “inactive”. Then `CCN1/C(=C\c2ccc3ccccc3[n+]2CC)Sc2cc(C)ccc21`, with 0.184 µM (active); and `Cc1ccc2nc(-c3cccc(Br)c3)cc(C(=O)Nn3cnnc3)c2c1`, with “inactive”. Then `O=C(Nc1ccc(F)cc1)C1CCCN(S(=O)(=O)c2ccc(-n3cnnn3)cc2)C1` (centres undefined), with “inactive”; and `CCN(CC)C(=O)CSc1nc2cc3c(cc2c(=O)n1CCCC(=O)NCc1ccc2c(c1)OCO2)OCO3`, with 16.4 µM (active). The entry for `Cn1c(SCC(=O)NC2CCCCC2)nnc1-c1cc2ccccc2o1` is “inactive”.

As for `Cc1noc(C)c1S(=O)(=O)Nc1ccc(C(=O)O)cc1`, the Potency entry is “inactive”. Then `COC(=O)c1ccc(CNC(=O)C2CCC(=O)N(Cc3cccc(F)c3)C2)cc1` (centres undefined), with “inactive”; and `Cc1ccc(S(=O)(=O)N(NC2=NS(=O)(=O)c3ccccc32)C(=O)c2ccccc2)cc1`, with “inactive”; and `CC1(C)CC(=O)C=C(NCCCN2CCCC2=O)C1`, with “inactive”.

With `CCCC(=O)Nc1nc2ccc(NC(=O)c3cccnc3)cc2s1`, the Potency is 9.2 µM (active). Consider `O=C(Nc1cc(S(=O)(=O)Nc2ccc(Cl)cc2)ccc1O)c1ccc(F)cc1F`, for which the Potency is 13 µM (active). Then `O=C(Cn1cnc2c(oc3ccccc32)c1=O)Nc1ccc(OC(F)(F)F)cc1`, with “inactive”. The entry for `CCOc1ccc(C(=O)N(Cc2ccc(N(C)C)cc2)C2CCS(=O)(=O)C2)cc1` (centres undefined) is “inactive”; for `C[C@H](NC(=O)c1ccccc1)C(=O)OCC(=O)c1c[nH]c2ccccc12` it is “inactive”; for `COc1ccc(C(=O)N2CCCN(C)CC2)c(OC)c1` it is “inactive”. Then `COc1ccc(NC(=O)C(CC(C)C)NS(=O)(=O)c2ccc3c(c2)CCN3C(C)=O)cc1OC` (centres undefined), with “inactive”. In the case of `O=C(NN1C(=O)C2C(C1=O)C1C=CC2C12CC2)c1ccccc1Cl` (centres undefined), the Potency entry was “inactive”. Then `CCC1C(=O)c2ccccc2N(C)C1=O` (centres undefined), with “inactive”; and `Nc1c(-c2ccccc2)nnn1Cc1ccccc1`, with “inactive”. For the compound `CCN(CC)S(=O)(=O)c1ccc(Cl)c(C(=O)NC(C)C(c2cccs2)N2CCCC2)c1` (centres undefined), the Potency was 14.6 µM (active). The entry for `O=C(Nc1ccc2c(c1)CCC2)c1cccc(S(=O)(=O)Nc2ccccc2Cl)c1` is “inactive”; for `COC(=O)c1sc(SC)c(S(=O)(=O)C(C)C)c1N/N=C(\C#N)S(=O)(=O)c1ccccn1` it is “inactive”.

Consider `Cc1cc(C)c2c(n1)sc1c(=O)n(-c3ccccc3)c(=O)[nH]c12`, for which the Potency entry is “inactive”. Then `Cc1ccc(C2SCC(=O)N2c2ccccc2)cc1` (centres undefined), with “inactive”; and `COc1ccc(NC(=S)NC2CCS(=O)(=O)C2)cc1` (centres undefined), with “inactive”.

In the case of `COC1=NC2=NCCN2C(OC)=N1`, the Potency entry was “inactive”. The entry for `O=C(COC(=O)c1cccc(Cl)c1)Nc1ccc2[nH]c(=O)[nH]c2c1` is “inactive”; for `Cc1cc(C(=O)OCC(=O)NCc2ccco2)c(C)n1-c1ccccc1` it is 2.06 µM (active); for `Cc1cccc(-n2ncc(C(=O)N3CCN(c4ccc(Cl)cc4)CC3)c2C2CCN(C(=O)OC(C)(C)C)CC2)c1` it is 9.2 µM (active). The entry for `Cc1ccc(-c2nnc(Nc3ccc(C(=O)N(C)C)cc3)c3ccccc23)cc1S(N)(=O)=O` is “inactive”; for `CSc1nnc(C2CCCN(CC(=O)Nc3ccccc3N3CCOCC3)C2)n1C(C)C` (centres undefined) it is “inactive”.

As for `O=C(NN1C(=O)C2CCCCC2C1=O)c1ccco1` (centres undefined), the Potency entry was “inactive”. `COc1ccc2c(C)c(CCC(=O)NC3CC3)c(=O)oc2c1C`: the Potency is 16.4 µM (active). The figure for `COc1ccccc1N1CCN(/N=C\C(Br)=C\c2ccccc2)CC1` is 7.31 µM (active). Consider `Cc1ccc(Cn2c(C)c(C(=O)NCc3ccccc3C(F)(F)F)sc2=O)cc1`, for which the Potency result was “inactive”.

Take `COc1ccc(NC(=O)CSc2nnc(-c3nnn(-c4ccc(F)cc4)c3C)o2)cc1`: the Potency entry was “inactive”. `COC(=O)[C@H](Cc1ccccc1)NC(=O)Nc1ccc(S(N)(=O)=O)cc1`: the Potency entry is “inactive”. The figure for `CC12CCC(C(=O)N(NC(=O)c3ccccc3O)C1=O)C2(C)C` (centres undefined) is 18.4 µM (active). Then `Cc1ccc(S(=O)(=O)N2CCC(C(=O)N[C@@H](C)C(=O)NCc3ccco3)CC2)cc1`, with “inactive”; and `CCN(CC)c1ccc(C(=O)N/N=C/c2ccc(N3CCOCC3)cc2)cc1`, with “inactive”; and `O=C(Nc1ccccc1Cl)Nn1cnnc1`, with “inactive”. The entry for `CC(C)CC(=O)Nc1cc(C(F)(F)F)ccc1N1CCOCC1` is “inactive”. In the case of `CCn1cc(CNC(=O)c2cc([N+](=O)[O-])c(C)c([N+](=O)[O-])c2)cn1`, the Potency result is “inactive”.

In the case of `CC(C)(C)NC(=O)Cn1c(SCC(=O)Nc2nccs2)nc2ccccc21`, the Potency result is “inactive”. The entry for `CCCCCCCN=C(C)c1ccccc1O` is “inactive”; for `Cc1nc(-c2ccc(Cl)cc2)sc1C1(C)CC(c2ccccc2F)=NO1` (centres undefined) it is “inactive”; for `Cc1cc(-c2nc(C)c(-c3nnc(SCC(=O)Nc4ccccc4)n3C)s2)no1` it is “inactive”. The figure for `Cc1ccc2nc(NC(=O)CSc3nc(=O)n(CCCN(C)C)c4c3CCC4)sc2c1` is 13 µM (active); for `O=C(CC1(O)C(=O)N(CN2CCOCC2)c2ccccc21)c1ccccc1` (centres undefined) it is “inactive”; for `NNC(=O)c1nnn(-c2nonc2N)c1CN1CCCC1` it is “inactive”. The figure for `Cc1cc(C)c(NC(=O)Cn2c(SCC(=O)NCc3ccccc3)nc3ccccc32)c(C)c1` is 18.4 µM (active); for `Cc1ccc(S(=O)(=O)Nc2nc(N)n(-c3ccccc3)n2)cc1` it is “inactive”.

For the compound `O=C1/C(=C/c2ccc3c(c2)OCO3)CCC/C1=C\c1ccc2c(c1)OCO2`, the Potency entry was “inactive”.

With `CC(CCc1ccccc1)NC(=O)COC(=O)c1ccc(F)cc1` (centres undefined), the Potency entry was “inactive”. As for `CCc1nnc(NC(=O)CCC(=O)N2CCN(c3cc(C)ccc3C)CC2)s1`, the Potency entry was “inactive”. The entry for `CSc1ncccc1C(=O)Nc1cccc(S(=O)(=O)N2CCOCC2)c1` is “inactive”; for `C/C(=N\NC(=O)c1cccc([N+](=O)[O-])c1)c1cccnc1` it is “inactive”. Then `O=C(CNC(=O)c1ccc2ccccc2c1)Nc1ncccc1O`, with “inactive”; and `COc1ccc(CC(=O)Nc2nc3n(n2)C(c2ccccc2)CC(=O)N3)cc1OC` (centres undefined), with “inactive”. As to `Cc1ccc(SCCC(=O)NCc2ccccn2)cc1`, the Potency result was “inactive”. Then `C/C(=N\NC(=O)c1cccc(N2CCCC2=O)c1)c1ccc(N)cc1`, with “inactive”. Then `Cc1cc(C)cc(OCC(=O)OCC(=O)NC2CCCC2)c1`, with “inactive”.

With `Cc1c(C(=O)NCCCc2ccccc2)cccc1[N+](=O)[O-]`, the Potency entry is “inactive”.

For the compound `CC(NS(=O)(=O)c1ccc(OCC(=O)N2CCCC2)cc1)c1ccccc1` (centres undefined), the Potency entry is “inactive”. As for `O=C(CN1CCc2ccccc21)NC(c1ccccc1)c1ccccc1`, the Potency result was “inactive”. The figure for `CCCNC(=O)C1(C)CCN(Cc2csc(-c3ccc(Cl)cc3)n2)C1` (centres undefined) is 16.4 µM (active); for `O=C(CC[C@H]1O[C@@H](n2ccc(=O)[nH]c2=O)[C@H](O)[C@@H]1O)N[C@H](Cc1ccccc1)C(=O)NCc1ccco1` it is “inactive”; for `COc1ccc(C(C)(NC(C)=O)c2nc(-c3ccc(S(C)(=O)=O)cc3)cs2)cc1` (centres undefined) it is “inactive”. Then `Cn1c(SCC(=O)c2ccccc2)ncc(C(=O)Nc2ccc(F)cc2)c1=O`, with “inactive”; and `CC1(C(=O)NCc2ccc3c(c2)OCO3)CCN1CCc1ccccc1` (centres undefined), with “inactive”. Then `O[C@H]1C[C@H](c2ccc(Cl)cc2)N(Cc2cccs2)C[C@@H]1n1cc(C2CC2)nn1`, with 14.6 µM (active); and `c1ccc2nc(C3=NCCN3)cnc2c1`, with “inactive”.

With `O=C1CCCC(O)=C1N=Nc1ccc(S(=O)(=O)N2CCOCC2)cc1`, the Potency entry was “inactive”. Regarding `Cc1ccc(C(C[N+](=O)[O-])c2c(C)cc3ccccn23)cc1` (centres undefined), the Potency is 16.4 µM (active). Then `O=C(CSc1ccccc1)Nc1ccc(C(=O)Nc2cccc(O)c2)cc1`, with “inactive”. On to `O=C(OCCN1CCOCC1)C1(c2ccccc2)CCCCC1`, for which the Potency result was “inactive and 26.6 µM (active)”. The entry for `CSc1nc2nc3c(c(=O)n2[nH]1)CCC3` is “inactive”; for `CCn1c(O)c(N=NC2=NC(=O)CS2)c2cc(C)ccc21` it is “inactive”. For `CS(=O)(=O)N1CCN(C(=O)Cc2ccccc2)CC1`, the Potency result was “inactive”. The entry for `O=C(NC1CCCC1)C(c1ccco1)N(C(=O)c1csnn1)c1ccccc1` (centres undefined) is “inactive”. The entry for `COc1cc(/C=C2/C(=O)NN(c3cccc(Cl)c3)C2=O)cc(Br)c1O` is “inactive”; for `COc1ccc(C(C)(O)c2nc(-c3ccc(C)c(C)c3)cs2)cc1` (centres undefined) it is 18.4 µM (active); for `CC(NC(=O)Cn1cc(C(F)(F)F)cc(Cl)c1=O)c1ccccc1` (centres undefined) it is “inactive”. As to `Nc1ccc(SCCN2C(=O)c3ccccc3C2=O)cc1`, the Potency result is “inactive”.

With `COC(=O)Nc1ccc(S(=O)(=O)Nc2cc(OC)nc(OC)n2)cc1`, the Potency result is “inactive”. `CC(C(=O)O)N1C(=O)c2cccc3cccc1c23` (centres undefined): the Potency entry was “inactive”. For the compound `Cc1nc(Cl)c2oc3ccccc3c2n1`, the Potency entry is “inactive”.

`COc1ccc(C/C(C)=N/NC(=O)c2cc(C)oc2C)cc1`: the Potency entry is “inactive”. The entry for `CCN1CCN(C(=O)CSc2ccc(C)cc2)CC1` is “inactive”. Then `OCCn1c(-c2ccccc2)csc1=Nc1ccccc1`, with 16.4 µM (active); and `O=S(=O)(c1ccc(F)cc1)N1CCN(C(=S)NC2CCCC2)CC1`, with “inactive”; and `COC(=O)COc1ccc2c(=O)c(Oc3ccccc3Br)coc2c1`, with “inactive”. On to `O=C(/C=C/Nc1ccccc1)c1cnc(-c2ccccc2)s1`, for which the Potency entry is “inactive”.

For `CCc1cc(Br)ccc1NC(=O)C1CCCO1` (centres undefined), the Potency result is “inactive”.

`CCNC(=O)C1(C)CCN(C(=O)c2ccccc2)C1` (centres undefined): the Potency result is “inactive”. On to `CCC(C)N1C(=O)S/C(=C/c2ccc(Sc3nc4ccccc4[nH]3)o2)C1=O` (centres undefined), for which the Potency is 11.2 µM (active).
